# Assay outcomes: PubChem, Broad Institute
# ALR H2O2 inh – inhibitors of human ALR sulfhydryl oxidase, primary screen, biochemical, H2O2 detection, HRP-luminol luminescence, single point | actives 3.8% (n = 290,000) | AID 485317, 2010 | FAD-linked sulfhydryl oxidase ALR (Homo sapiens), P55789 | inhibition, % (test concentration not listed) | purified ALR, DTT oxidation;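 active = mean replicate inhibition above about 79%, with every replicate also reaching it, limit read from the data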
# Target sequence (P55789 whole entry, looked up): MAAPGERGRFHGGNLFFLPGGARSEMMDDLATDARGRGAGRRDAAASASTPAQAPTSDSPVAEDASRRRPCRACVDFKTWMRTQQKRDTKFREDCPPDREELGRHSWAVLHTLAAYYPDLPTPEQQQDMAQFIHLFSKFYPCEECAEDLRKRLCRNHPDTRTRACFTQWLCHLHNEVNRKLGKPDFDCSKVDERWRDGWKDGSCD
# HIV Env fusion – inhibitors of HIV-1 Env-driven cell-cell fusion, primary screen, HeLa-JRFL effector, CEM21 target cells, luciferase. inhibition, % at 12.3 µM. actives 1.1% (n = 360,000). AID 651610, 2012;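 active = mean replicate inhibition score of at least 50 and every replicate individually at or above 50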
# NSD2 HMT inh – NSD2 histone methyltransferase inhibitors, primary screen, biochemical, AlphaScreen, single concentration, set 2. AID 743445, 2014. Histone-lysine N-methyltransferase NSD2 (Homo sapiens), O96028. NSD2 peptide methylation, 120 min. inhibition, % at 12.5 µM. actives 0.54% (n = 310,000); in the data active = inhibition above about 50%
# CASP6 VEID inh – human caspase-6 inhibitors, primary screen, biochemical, VEID-R110 fluorescence, single point, set 2; P55212; purified caspase-6, Z-VEID-R110 cleavage fluorescence; inhibition, % at 12.5 µM; actives 0.53% (n = 350,000); AID 686996, 2013;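 active = mean inhibition across replicates at least about 35%, with every replicate also reaching that limit, limit read from the data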
# Target sequence (P55212 24-179 limits assumed): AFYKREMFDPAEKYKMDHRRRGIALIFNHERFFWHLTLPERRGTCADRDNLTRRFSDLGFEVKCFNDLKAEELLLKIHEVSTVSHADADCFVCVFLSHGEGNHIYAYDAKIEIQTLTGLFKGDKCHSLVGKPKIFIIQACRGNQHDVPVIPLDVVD
# Target sequence (P55212 194-293 limits assumed): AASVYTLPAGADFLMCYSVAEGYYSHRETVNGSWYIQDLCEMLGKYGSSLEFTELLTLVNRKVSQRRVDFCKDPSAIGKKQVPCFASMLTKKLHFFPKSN
# CFTR F508del cor – F508del CFTR correction, initial screen, CFBE line, single point. CFBE cells, YFP halide quenching; stimulated with forskolin plus potentiator P3; % fluorescence drop versus neutral controls. activity (quench increase), % at 7.58 µM. actives 0.36% (n = 350,000);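 active = mean added fluorescence quench of at least 8% versus neutral control, with both replicates also reaching 8%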;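 note: cells transiently co-express mutant CFTR-F508del with the halide-sensitive YFP; corrector assay measuring rescue of mutant channel to the surface after 24 h compound exposure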
# PglD DTNB – C. jejuni PglD acetyltransferase inhibitors, primary screen, biochemical, DTNB colorimetric, single point. purified PglD enzyme, DTNB colorimetric CoA detection. inhibition, % at 12.5 µM. actives 0.098% (n = 360,000); in the data active = inhibition above about 16%, passing the limit was not always enough
# Numbers stand for hits; i = inactive; nt = no result shown. Compounds with a hit are over-represented: about 4.1% of the library has one in this group of screens.
SMILES,ALR H2O2 inh,HIV Env fusion,NSD2 HMT inh,CASP6 VEID inh,CFTR F508del cor,PglD DTNB
C[C@H]1CCCCO[C@@H](CN(C)S(=O)(=O)c2ccc(Cl)cc2)[C@@H](C)CN([C@@H](C)CO)C(=O)c2cc(NC(=O)CCC(F)(F)F)ccc2O1,nt,i,nt,i,i,i
CCCCNc1ccc(C(F)(F)F)cc1S(=O)(=O)NCCc1ccc(F)cc1,nt,72,nt,i,i,i
N#C/C(=C\c1ccc(F)c(Br)c1)C(=O)NC1CC1,i,nt,i,i,i,i
O=C(Nc1nccs1)C1CC=CCC1 (stereo not given),i,i,i,i,i,i
CC(C)C[C@@H](COCc1cccc(Cl)c1)N1CCN(C(=O)c2ccc(C(F)(F)F)cc2)CCC1=O,nt,57,nt,i,i,nt
CC=Cc1ccc2n(c1=O)C[C@@H]1[C@@H](CO)[C@H](C(=O)Nc3ccc(-c4ccccc4)cc3)[C@H]2N1C(C)=O (mixture of isomers),nt,nt,nt,nt,i,nt
CCCC(=O)Nc1ccc2c(c1)C(=O)N(C)[C@@H]1CC[C@@H](CC(=O)Nc3cn(C)nc3C)O[C@@H]1CO2,nt,nt,nt,i,i,i
Cc1ccccc1OCCCC(=O)Nc1nccs1,93.9,nt,nt,nt,nt,nt
CC1(C)OC(=O)C(=Cc2ccc(-c3ccc(Cl)c(C(=O)O)c3)o2)C(=O)O1,i,i,nt,58.1,i,nt
Cc1cccc(C(=O)NNC2=C(C(=O)C(F)(F)F)CCC2)c1O,97,nt,i,nt,nt,nt
Cn1c(SCC#N)nc2ccccc2c1=O,i,i,i,i,i,nt
CCC(=O)NC1=C(NC(C)c2ccccc2)C(=O)c2ccccc2C1=O (stereo not given),i,nt,i,nt,nt,i
Cc1ccccc1C(=O)N[C@H](C(=O)N1CCC[C@H]1C(=O)NCc1ccccc1)c1ccccc1,nt,56,nt,i,i,nt
CCOc1ccc(CCNC(=O)c2cc3sccc3n2CC)cc1OCC,i,65,i,nt,nt,i
COc1ccc(NC(=O)CSc2ccccn2)cc1,i,i,i,nt,nt,i
O=C(N/N=C/c1ccc(N2CCOCC2)s1)c1ccccc1Cl,87.6,i,i,i,i,nt
COc1ccc(S(=O)(=O)Nc2ccc3c(c2)C(=O)N([C@@H](C)CO)C[C@@H](C)[C@@H](CN(C)C(=O)CCC(F)(F)F)OCCCC[C@@H](C)O3)cc1,nt,i,nt,i,i,i
CC(=O)c1ccc(NC(=O)CSc2nnc(-c3ccco3)c(-c3ccco3)n2)cc1,99.4,i,i,i,i,i
N#Cc1ccc(-c2ccc(OCC(=O)NCCCN3CCCC3=O)cc2)cc1,99,i,i,i,i,nt
CNC(=O)C[C@H]1CC[C@@H]2[C@H](COc3ccc(NC(=O)Nc4cccc(C)c4)cc3C(=O)N2C)O1,nt,nt,nt,i,i,i
CC(C)(C)OC(=O)[C@H](Cc1ccccc1)NC(=O)c1nc[nH]c1C(=O)N[C@@H](Cc1ccccc1)C(=O)OC(C)(C)C,i,74,nt,i,i,i
O=C(OC1CCCCC1=O)c1cc(Cl)ccc1[N+](=O)[O-] (stereo not given),91,i,i,i,i,nt
CC(=O)N(C)C[C@H]1Oc2ncc(C#Cc3cccc(F)c3)cc2C(=O)N([C@@H](C)CO)C[C@H]1C,nt,i,nt,i,i,i
COC(=O)CNc1c(-c2ccccc2)nc2ccc(Br)cn12,99,i,i,nt,nt,i
CCC(=O)Nc1ccc2c(c1)C(=O)N(C)C[C@H](OC)[C@@H](C)CN(Cc1ccccn1)[C@@H](C)CO2,nt,i,nt,i,i,i
SMILES,ALR H2O2 inh,HIV Env fusion,NSD2 HMT inh,CASP6 VEID inh,CFTR F508del cor,PglD DTNB
COC(=O)C1=COC(OC2OC(CO)C(O)C(O)C2O)C2C1C=CC2(O)CO (stereo not given),i,nt,nt,47.8,i,i
O=C(CSCC(=O)Nc1nccs1)Nc1ccccc1,98.9,nt,i,i,nt,i
COc1ccc(OC(=O)N2C/C(=C/c3ccccc3)C(=O)/C(=C\c3ccccc3)C2)cc1,nt,i,i,i,i,nt
CNc1ccc2c3c(cccc13)C(=O)N(C)C2=O,i,i,i,i,20,nt
COc1cc(/C=N/NC(=O)c2nnn(-c3nonc3N)c2C(C)C)ccc1OCc1ccccc1,i,i,i,i,i,i
COc1ccc(N=Nc2ccc(N)nc2N)cc1,nt,i,i,i,i,i
COc1cccc(NC(=O)N[C@@H]2C=C[C@@H](CC(=O)NCc3ccncn3)O[C@@H]2CO)c1,nt,i,nt,i,i,i
COCCNC(=O)COC(=O)/C=C/c1cnc2ccccc2n1,i,i,i,nt,nt,i
Cc1cc(/N=C/C=C2\N(C)c3ccccc3C2(C)C)n(CCC#N)n1,98.9,i,i,nt,nt,i
COc1ccc(NC(=O)C2(C)CCN2CCOc2ccccc2)cc1OC (stereo not given),nt,i,i,i,i,i
Cc1cc(=O)[nH]c2ccc(S(=O)(=O)Nc3ccc(O)cc3)cc12,99.4,i,i,i,i,i
Cc1cc(C)nc(Nc2ccc(N3CCCC3)cc2)n1,i,i,i,nt,nt,i
CCCCn1c(NC(C)CC)nc2c1c(=O)[nH]c(=O)n2C (stereo not given),92,nt,i,nt,nt,i
O=C(C[C@@H]1C=C[C@H](NC(=O)CC2CC2)[C@@H](CO)O1)NCc1ccccc1,nt,nt,nt,i,i,nt
COc1cc(C(=O)NS(=O)(=O)c2ccccc2C)ccc1Cc1cn(C)c2ccc(NC(=O)OC3CCCC3)cc12,97,nt,nt,nt,nt,nt
Cc1ccc(S(=O)(=O)N[C@@H]2C=C[C@@H](CC(=O)NC3CCCCC3)O[C@@H]2CO)cc1,nt,i,nt,i,i,i
COc1ccccc1NC(=O)CSc1nc(O)cc(=O)n1C,99,i,i,nt,nt,i
COCC(=O)Nc1ccc2c(c1)C(=O)N(C)[C@H]1CC[C@H](CC(=O)NCc3ccccc3)O[C@H]1CO2,nt,i,nt,i,i,i
CN(C(=O)c1ccccc1OC1CCN(S(C)(=O)=O)CC1)C1CCOC1 (stereo not given),i,i,i,i,8.5,nt
O=S(=O)(c1ccc(Cl)c(NC(=S)N/N=C/c2ccc(O)cc2)c1)N1CCOCC1,99,nt,i,nt,nt,nt
COc1ccc(C=NNC(=O)c2ccccc2NS(=O)(=O)c2cccs2)cc1O,i,i,i,i,i,i
Cc1cccc(-c2nc(CCNC(=O)c3ccco3)cs2)c1,nt,i,i,42.1,i,i
CCN(CC)c1ccc(S(=O)(=O)N2CCCCC2)cc1NC(=O)CSCc1c(C)noc1C,nt,62.3,i,i,i,i
CS(=O)(=O)N1CC2(C1)[C@@H](c1ccccc1)[C@@H](CO)N2CC1CCCC1,nt,nt,nt,i,i,nt
COC(=O)/C=C1/S/C(=N/NC(=O)c2ccccc2OC)NC1=O,97,i,i,i,i,i
COc1ccc(NC(=O)N(C)C[C@@H]2Oc3c(NC(=O)Nc4ccc(C(F)(F)F)cc4)cccc3C(=O)N([C@H](C)CO)C[C@@H]2C)cc1,nt,i,nt,nt,i,nt
